# Reference: the antibiotic and cytotoxicity screens of Wong et al. (2023)
# Screen size: about 39,000 compounds; about 1,500 (3.8%) were called active. The entries come from a sample that favours actives as a whole.
# System: HSkMC (human skeletal muscle cells)
# Experiment: cytotoxicity call (relative viability < 0.9)
# Details: 10 µM
row,SMILES,cytotoxicity call
1,COc1ccc(C(=O)CO)cc1,inactive
2,C[C@@H]1O[C@@H](O[C@@H]2[C@@H](O)[C@@H](O[C@@H]3O[C@@H](CO)[C@H](O)[C@H]3O)[C@H](OC(=O)[C@]34CCC(C)(C)C[C@H]3C3=CC[C@H]5[C@@]6(C)C[C@H](O)[C@H](O[C@@H]7O[C@@H](C)[C@H](O)[C@@H](O[C@@H]8OC[C@@H](O)[C@H](O)[C@H]8O[C@@H]8O[C@H](CO)[C@@H](O)[C@H](O)[C@H]8O)[C@H]7O)[C@@](C)(CO)[C@@H]6CC[C@@]5(C)[C@]3(C)C[C@H]4O)O[C@H]2C)[C@H](O)[C@H](O)[C@H]1O,inactive
3,O=[N+]([O-])c1ccc(/C=C/CN(C/C=C/c2ccc([N+](=O)[O-])cc2)CCCNS(=O)(=O)c2cccc3cnccc23)cc1,inactive
4,C[C@H](CO)N1C[C@H](C)[C@H](CN(C)C(=O)Cc2ccccn2)Oc2cc(-c3cccc(C(=O)N(C)C)c3)ccc2S1(=O)=O,inactive
5,C[C@H]1CCCCO[C@H](CN(C)C(=O)Nc2cccc3ccccc23)[C@@H](C)CN([C@@H](C)CO)C(=O)c2cc(NC(=O)c3ccncc3)ccc2O1,inactive
6,CC(C)(C)c1cc(C(=O)NN)no1,inactive
7,C[C@@H]1CN([C@@H](C)CO)C(=O)c2ccccc2-c2ccccc2CO[C@@H]1CN(C)Cc1ccccc1C(F)(F)F,inactive
8,C[C@@H]1CN([C@@H](C)CO)C(=O)c2cc(C#CCN(C)C)cnc2O[C@H]1CN(C)S(C)(=O)=O,inactive
9,C[C@@H]1CN([C@H](C)CO)C(=O)c2cc(NC(=O)Nc3ccc(F)cc3)ccc2O[C@@H](C)CCCCO[C@@H]1CN(C)C(=O)NC1CCCCC1,inactive
10,CCOc1cc2ncc(C#N)c(Nc3ccc(OCc4ccccn4)c(Cl)c3)c2cc1NC(=O)/C=C/[C@H]1CCCN1C,inactive
11,COc1ccc(NC(=O)Nc2ccc3c(c2)C(=O)N([C@@H](C)CO)C[C@@H](C)[C@H](CN(C)Cc2ccc(Cl)c(Cl)c2)OCCCC[C@@H](C)O3)cc1,inactive
12,CCCNC(=O)N[C@@H]1C=C[C@@H](CC(=O)N2CCN(C)CC2)O[C@@H]1CO,inactive
13,O=C(CN1CCOCC1)N[C@H]1CC[C@H](CCNC(=O)C2CCCCC2)O[C@H]1CO,inactive
14,C[C@H]1CN([C@@H](C)CO)S(=O)(=O)c2ccc(C#Cc3cccc(F)c3)cc2O[C@@H]1CN(C)C(=O)CN1CCOCC1,inactive
15,C[C@@H]1CN([C@H](C)CO)S(=O)(=O)c2ccc(-c3ccc(C(=O)N(C)C)cc3)cc2O[C@H]1CN(C)C(=O)C1CC1,inactive
16,C[C@H]1CCCCO[C@@H](CN(C)Cc2ccc(C(F)(F)F)cc2)[C@@H](C)CN([C@@H](C)CO)C(=O)c2cc(NS(=O)(=O)c3ccc(Cl)cc3)ccc2O1,inactive
17,C[C@H](CO)N1C[C@H](C)[C@@H](CN(C)Cc2ccc(-c3ccccc3)cc2)Oc2ccc(NC(=O)Nc3cccc4ccccc34)cc2CC1=O,inactive
18,O=C([O-])C(O)C(O)C(O)C(O)CO.[Na+] (stereo unspecified),inactive
19,CN(C)CCCNC(=O)C[C@@H]1C=C[C@@H](NC(=O)Cc2cccnc2)[C@H](CO)O1,inactive

row,SMILES,cytotoxicity call
1,COc1ccc(S(=O)(=O)N(C)C[C@H]2OCCCC[C@@H](C)Oc3ccc(NC(=O)Nc4ccc(C(F)(F)F)cc4)cc3C(=O)N([C@H](C)CO)C[C@H]2C)cc1,inactive
2,COc1ccccc1C#Cc1ccc2c(c1)O[C@H](CN(C)Cc1ccncc1)[C@@H](C)CN([C@@H](C)CO)S2(=O)=O,active
3,C[C@@H]1CN([C@@H](C)CO)C(=O)c2cccc(NC(=O)c3cnccn3)c2O[C@@H]1CN(C)CC1CCCCC1,inactive
4,COc1ccc(CN(C)C[C@@H]2OCCCC[C@@H](C)Oc3ccc(NC(=O)Nc4ccc(C(F)(F)F)cc4)cc3C(=O)N([C@@H](C)CO)C[C@H]2C)cc1,active
5,CN1CCN(C(=O)C[C@H]2C=C[C@H](NC(=O)Cc3ccccn3)[C@H](CO)O2)CC1,inactive
6,C[C@@H]1CN([C@H](C)CO)C(=O)c2cccc(NC(=O)Nc3ccc(F)cc3)c2O[C@H]1CN(C)C(=O)Nc1cccc2ccccc12,inactive
7,Cc1ccc(S(=O)(=O)N(C)C[C@H]2OCCCC[C@@H](C)Oc3ccc(NS(C)(=O)=O)cc3C(=O)N([C@H](C)CO)C[C@H]2C)cc1,inactive
8,O=C(NC1CCCCCCC1)c1ccccc1-c1ccccc1,inactive
9,CNC[C@@H]1Oc2ccc(NC(=O)Cn3cnnn3)cc2CC(=O)N([C@H](C)CO)C[C@H]1C,inactive
10,COc1ccccc1C#Cc1ccc2c(c1)O[C@H](CN(C)Cc1cccnc1)[C@@H](C)CN([C@H](C)CO)S2(=O)=O,inactive
11,Nc1cc(Cl)ncn1,inactive
12,COc1ccc(CC(N)C(=O)NC2C(CO)OC(n3cnc4c(N(C)C)ncnc43)C2O)cc1.Cl.Cl (stereo unspecified),active
13,COc1cc(C(=O)NCc2ccc(OCCN(C)C)cc2)cc(OC)c1OC.Cl,inactive
14,NC(=S)N/N=C/c1ccncc1,inactive
15,COC1=C2C[C@@H](C)C[C@H](OC)[C@H](O)[C@@H](C)/C=C(\C)[C@H](OC(N)=O)[C@@H](OC)/C=C/C=C(\C)C(=O)NC(=CC1=O)C2=O,active
16,C[C@H]1CN([C@@H](C)CO)C(=O)c2cccc(NC(=O)c3ccc(-c4nccs4)cc3)c2O[C@H]1CN(C)Cc1ccc(Oc2ccccc2)cc1,inactive
17,C[C@H](CO)N1C[C@H](C)[C@@H](CN(C)Cc2ccccc2)OCCCC[C@H](C)Oc2ccc(NC(=O)Nc3ccc4c(c3)OCO4)cc2C1=O,inactive
18,CN(C)C(=O)C[C@H]1CC[C@@H](NC(=O)C2CCOCC2)[C@H](CO)O1,inactive
19,C=CCNC1=C2C[C@@H](C)C[C@H](OC)[C@H](O)[C@@H](C)/C=C(\C)[C@H](OC(N)=O)[C@@H](OC)/C=C\C=C(/C)C(=O)NC(=CC1=O)C2=O,active

row,SMILES,cytotoxicity call
1,CC[C@H](C)[C@H]1O[C@]2(CC[C@@H]1C)C[C@@H]1C[C@@H](C/C=C(\C)[C@@H](O[C@H]3C[C@H](OC)[C@@H](O[C@H]4C[C@H](OC)[C@@H](O)[C@H](C)O4)[C@H](C)O3)[C@@H](C)/C=C/C=C3\CO[C@@H]4[C@H](O)C(C)=C[C@@H](C(=O)O1)[C@]34O)O2,active
2,COC(=O)[C@@H]1OC(=O)[C@H]2O[C@@]23[C@]2(C)[C@@H](O)C[C@H]4C(C)(C)[C@H](OC(C)=O)C[C@H](OC(C)=O)[C@]4(C)[C@@H]2CC[C@@]13C,inactive
3,COc1ccc(CCNS(=O)(=O)c2cn(C)c(=O)n(C)c2=O)cc1,inactive
4,C[C@H]1CN([C@@H](C)CO)C(=O)c2cc(NC(=O)Nc3ccc(F)cc3)ccc2O[C@@H]1CN(C)Cc1ccc(C(F)(F)F)cc1,inactive
5,Cc1ccc(/C=N/N(C)C2=NCCN2)o1,inactive
6,CCc1nc2ccc(C(=O)Nc3cccc(OCC(=O)N(C)C)c3)cn2c1N(C)Cc1cc2ccccc2s1,inactive
7,CON=C1CC2(CC3CC(CC=C(C)CC(C)C=CC=C4COC5C(O)C(C)=CC(C(=O)O3)C45O)O2)OC(C(C)=CC(C)C)C1C (stereo unspecified),active
8,CC(C)(C)CC(C)(C)c1ccc(O)c(Cc2ccc(Cl)cc2Cl)c1,active
9,NC(=O)c1cccc(S(N)(=O)=O)c1,inactive
10,C[C@H](CO)N1C[C@H](C)[C@@H](CN(C)Cc2ccccc2)OCc2ccccc2-c2c(n(C)c3ccccc23)C1=O,inactive
11,Cc1ccc(C(=O)Nc2cccc(C(F)(F)F)c2)cc1Nc1nc(-c2cccnc2)nc2c1cnn2C,inactive
12,C[C@@H]1CN([C@@H](C)CO)C(=O)Cc2cc(NC(=O)Nc3ccc(C(F)(F)F)cc3)ccc2O[C@@H]1CN(C)Cc1ccc2c(c1)OCO2,active
13,N#Cc1c(N)nc(SCc2csc(-c3ccc(Cl)cc3)n2)c(C#N)c1-c1ccc(OCCO)cc1,active
14,CN(C)C(=O)C[C@H]1C=C[C@@H](NC(=O)C2CC2)[C@@H](CO)O1,inactive
15,C[C@@H]1CCCCO[C@@H](CN(C)Cc2ccc(C(F)(F)F)cc2)[C@H](C)CN([C@H](C)CO)C(=O)c2cc(NC(=O)c3ccccc3)ccc2O1,inactive
16,C=CCNC1=C2C[C@H](C)C[C@H](OC)[C@@H](O)[C@H](C)/C=C(\C)[C@H](OC(N)=O)[C@H](OC)/C=C/C=C(\C)C(=O)NC(=CC1=O)C2=O,active
17,C[C@@H]1CN([C@@H](C)CO)C(=O)Cc2cc(NC(=O)C3CCCCC3)ccc2O[C@H]1CN(C)Cc1ccc(C(=O)Nc2ccccc2N)cc1,inactive
18,COc1ccc(S(=O)(=O)N(C)C[C@H]2Oc3c(NC(=O)c4cc(C)nn4C)cccc3C(=O)N([C@H](C)CO)C[C@H]2C)cc1,inactive
